# In all, about 69,000 compounds went through this assay and about 8,600 (12%) showed an effect of 50% or more. The sample as a whole holds a higher share of strong results than the screen did.
# System: Plasmodium berghei
# Assay: Screen against P. berghei liver stage (PbLuc), transformed with Luciferase, at 10uM
# Assay type: functional, HepG2
# Details: tested at 10 uM
row,SMILES,INHIBITION [%]
1,COc1cccc(OCC2CCCN(C3CCN(C(C)=O)CC3)C2)c1 (stereo not drawn),15.1
2,O=C(NCCNC(=O)c1scnc1Cl)c1ccccc1,30.3
3,CCc1nc(-c2cncnc2C2CCCNC2)no1 (stereo not drawn),20.25
4,O=c1[nH]nc(C2CC2)n1-c1cccc(Cl)c1,-21.7
5,Cn1ccnc1C1CCN(S(=O)(=O)c2ccc3c(c2)OCCO3)CC1,35.1
6,CNc1cc(C)nc(-c2cc(NC)nc3[nH]ccc23)n1,-8.51
7,CCc1cnc(N2C[C@@H]3[C@@H](C(=O)N(C)C)CCS(=O)(=O)[C@@H]3C2)nc1,36.7
8,CC(C)(C)c1n[nH]cc1CNCC1CCN(C2CC2)C1 (stereo not drawn),26.3
9,O=C(Cn1ccc2ccccc21)Nc1cc(N2CCOCC2)ncn1,30.5
10,CC(C)N1CCC2(CCCN(C(=O)c3cncn3C)C2)CC1,23.1
11,COc1cc(-c2n[nH]c(CO)n2)cc(OC)c1OC,17.1
12,CN1CCCC(c2cccc(-c3cccc(Cl)c3)n2)C1 (stereo not drawn),64.7
13,Cc1ccc(CN2CCc3[nH]nc(C(=O)N4CCNC(=O)C4)c3C2)s1,18.7
14,Cc1noc(-c2ccc(N3CCCC(C(=O)O)C3)nc2)n1 (stereo not drawn),-19.2
15,CNC(=O)[C@H]1C[C@H]2OCC[C@H]2N(Cc2cccc3ccccc23)C1,-6.32
16,CC(C)C1CN(S(=O)(=O)N(C)C)CCCN1Cc1ccc(F)cc1 (stereo not drawn),12.8
17,CCC[C@H]1CN(c2nc(CO)cs2)C[C@@H]1NC(=O)C1(COC)CC1,69.7
18,CC(C)(C)n1cc(C2=CCN(CCc3ccccn3)CC2)cn1,18.7
19,COc1ccnc(CNc2nc(C)nc(C)c2C)c1,-27.6
20,Cc1nnc(N2CCCC3(CN(Cc4cccnc4)CCO3)C2)o1 (stereo not drawn),22.2
21,CNC(=O)[C@@H]1CN(C(=O)COC)C[C@H]1c1ccnc(N2CCCC2)n1,21.7
22,Cc1cc(CN2CCN(CC(O)c3cccc(F)c3)CC2)no1 (stereo not drawn),-17.6
23,Cn1c(Cn2ccnc2)nnc1C1CCN(C(=O)c2ccoc2)CC1,-62.8
24,O=C1N(CC2CCC2)CCCC12CCN(S(=O)(=O)c1cccnc1)C2 (stereo not drawn),-21.8
25,CCC(CC)NC(=O)c1ncn2c1CN(CC)S(=O)(=O)c1ccccc1-2,52
26,Cc1ccc(CNCC(C)Oc2ccccn2)cc1 (stereo not drawn),-6.11

row,SMILES,INHIBITION [%]
1,Fc1ccccc1Cc1noc(CN2CCC(N3CCSCC3)CC2)n1,75.2
2,Cn1ncc(CN2CCc3onc(-c4cccc(F)c4)c3C2)c1C1CC1,41.5
3,COc1ccc(N2CCC(NC(=O)c3ccc(C#N)cc3)CC2)cc1,41.8
4,COc1cc(CN(Cc2ccccn2)CC(C)C)cc2c1OCO2,36.2
5,Cc1ccc(N2CCCC3(COCCN(c4ccccn4)C3)C2)nn1 (stereo not drawn),17.2
6,Cn1cc(Br)c(C(=O)NCCCn2cc(Br)cn2)n1,-16.3
7,COC(=O)c1ccccc1NS(=O)(=O)c1c(C)nn(C)c1C,-7.93
8,CC(NC(=O)NCc1ccccc1)(C(=O)O)c1ccco1 (stereo not drawn),58
9,CC1=Nc2c(c(=O)[nH]n2C2CCCC2)C(c2ccc(C(=O)O)cc2)S1 (stereo not drawn),26.65
10,CCOc1cccc(CSC(C)c2nc(C)no2)n1 (stereo not drawn),-10.8
11,CN(C)Cc1cnc(C2CCN(C(=O)c3cccc(Cl)c3)C2)[nH]1 (stereo not drawn),12.375
12,Cc1ccc(CN(C(=O)NC2CCS(=O)(=O)C2)C2CC2)o1 (stereo not drawn),2.79
13,c1ccc(CN2CCN3C[C@H](Oc4cccnc4)C[C@H]3C2)nc1,41.2
14,CN(Cc1ccsc1)C(=O)CN1CCc2c(ncn2C)C1,-1.15
15,CCCC(=O)N1CCN(Cc2cc(-c3ccncc3)nn2C)CC1,8.72
16,COc1cc(CNCC(O)c2cccc(F)c2)cc2c1OCO2 (stereo not drawn),44.1
17,CS(=O)(=O)N1CCC(CNc2c(Cl)cccc2C#N)CC1,19.7
18,COc1ccccc1OCCCc1cncc(C(N)=O)c1,80.2
19,O=C(Nc1cccnc1)[C@H]1C[C@H]2CN(Cc3ccc(F)cc3)C[C@@H]1O2,63.7
20,CN(Cc1ccco1)C(=O)Nc1ccc(=O)n(C)c1,60.1
21,CCN1Cc2cc(OC)ccc2N(CC(C)(C)O)CCC1=O,17.7
22,Cc1cc(N2CCN(C(=O)[C@@H]3C[C@H]4C=C[C@@H]3C4)CC2)nc2ccccc12,-13.2
23,Cc1cccn2cc(CNS(=O)(=O)N3CCOCC3)nc12,19.8
24,COc1ccncc1NCc1ccsc1,71.3
25,CN1CCCC(c2cccc(CCC(=O)NCC3(C)COC3)n2)C1 (stereo not drawn),13
26,c1cnc(Nc2cncc(C3CCCN3)n2)cn1 (stereo not drawn),31.6

row,SMILES,INHIBITION [%]
1,O=C(COc1cccc(F)c1)N1C[C@@H](O)[C@H](N2CCOCC2)C1,32.3
2,CN1C[C@@H](C(=O)NC2CCCC2)[C@@]2(COc3ccc(F)cc3C2=O)C1,23.85
3,CCc1nnsc1C(=O)N1CCCN(Cc2ccc(F)cc2)CC1,-0.219
4,Cn1cccc1C(=O)N1CC[C@H]2[C@@H]1CCC(=O)N2CC1CC1,54.1
5,FC(F)(F)CCc1ccnc(N2CCN(Cc3ccccn3)CC2)n1,25.5
6,Cn1cc(Cl)cc1C(=O)N1CCCN(Cc2ccccc2)CC1,16.97
7,Cc1cnc(C(=O)N2C[C@H]3CN(Cc4cccnc4)C[C@H]3C2)cn1,-6.21
8,CCN1CCO[C@@H]2CN(C(=O)c3cocn3)C[C@@H]2C1,18.7
9,COc1ccncc1NCc1cscn1,21.6
10,O=C(COCC(F)(F)C(F)F)N1CCC2(CCCN(CCO)C2=O)C1 (stereo not drawn),-8.97
11,Cc1cc(C(=O)N2CCC3(C2)CN(c2cccnc2)C(=O)CN3C)[nH]n1 (stereo not drawn),22.4
12,CCN1Cc2ccccc2CC2(CCN(C)CC2)C1=O,26.5
13,CCC(=O)N1CCC(c2nc(O)c3c(n2)CN(C2CCCCC2)CC3)C1 (stereo not drawn),38.8
14,O=C(NCc1cccnc1-n1cncn1)c1cncc(Br)c1,43.8
15,O=C(NCCc1cnccn1)C1(N2CCCCC2)Cc2ccccc2C1,43.7
16,Cc1noc(C)c1CN1CC[C@H]2C[C@@H](c3ccncn3)O[C@@H]2C1,21.6
17,CCOC1COC2(CCN(C(=O)c3cccc(C)n3)CC2)C1 (stereo not drawn),63.3
18,CCc1nc(C2CCCN(c3ncccn3)C2)no1 (stereo not drawn),-113
19,CC(=O)N1CCC2(C1)c1ccccc1S(=O)(=O)N2CCC(C)C (stereo not drawn),-61.6
20,CCN1CC2(CC1=O)CN(C(=O)c1cccs1)CCN(C(=O)N(C)C)C2 (stereo not drawn),71
21,Cc1cccc(OCCNC(=O)CN2CCCC2Cn2cncn2)c1 (stereo not drawn),12.7
22,CNC(=O)c1ccccc1NCc1ncnn1C,20
23,Cc1csc(CN(C)CCOc2ccccc2)n1,-4.23
24,COc1cc(CNC(=O)Nc2nnc(C(C)C)s2)ccn1,-69.3
25,CCN(C)CC(=O)N1CCCC(c2nnc(CN3CCOCC3)n2C)C1 (stereo not drawn),55.7
26,CCOCCCNC(=O)C(NC(=O)Cc1cccs1)c1ccccc1 (stereo not drawn),34.2

row,SMILES,INHIBITION [%]
1,CCC(=O)N1CC[C@@H]2[C@H](CC1)N(Cc1cccc(C)n1)CCS2(=O)=O,2.4
2,CC(=O)NCC(=O)N1Cc2nccn2CC(CN2CCCC2)C1 (stereo not drawn),28.4
3,CC(C)NC(=O)C1CN(C(=O)COc2ccccc2)CC12CCOCC2 (stereo not drawn),24.1
4,Cc1nc(CN2CC[C@H]3[C@H]2CCN3c2nncs2)cs1,40.8
5,CC(CCNC(=O)NCCc1ccc(S(N)(=O)=O)cc1)c1ccccc1 (stereo not drawn),54.8
6,Cc1nc(C)n(CC2CCCN2CC(=O)Nc2cccnc2)n1 (stereo not drawn),-6.39
7,c1cc(-c2nc3c(c(NCCc4c[nH]cn4)n2)CCNCC3)ccn1,5.41
8,CC(C)C1Nc2ccccc2C(=O)N1CC(=O)Nc1nc2c(s1)CCC2 (stereo not drawn),16.5
9,CC(=O)Nc1nc(C2CCN(C(C)C)CC2)cs1,23.4
10,Cc1noc(-c2ccc(N3CCC[C@H]3CO)nc2)n1,17.6
11,C[C@H]1CN(C(=O)c2cscn2)C[C@@]12CCN(c1ccsc1)C2=O,47.4
12,CS(=O)(=O)c1ccccc1NCc1ccc(Cn2ccnc2)cc1,52
13,COc1ccc(C2CCCN2S(=O)(=O)c2cc(F)ccc2F)cc1 (stereo not drawn),62.6
14,Nc1nc2c(c(NCc3ccncc3)n1)CCCC2,-68.2
15,CC(C#N)CSc1ccccc1NCC(=O)NCc1cccs1 (stereo not drawn),58.3
16,CC(C)CC(C)N(C)C(=O)c1nc(S(C)(=O)=O)n2ccccc12 (stereo not drawn),1.8
17,COc1cccc2c1OCC(CNC(=O)Cc1c(C)nc(N)nc1C)C2 (stereo not drawn),-13
18,CSc1ccc(CNC(c2ccc(F)cc2)c2nccn2C)cc1 (stereo not drawn),-1.6
19,COCCN1CCC(CNC(=O)Nc2ccc(F)c(Cl)c2)C1 (stereo not drawn),7.44
20,Cc1noc(C)c1CN1CCn2nc(CCC(=O)N3CCCC3)cc2C1,19.3
21,CCc1ccc(C2CCCN2C(=O)NCC(=O)NCC(C)C)o1 (stereo not drawn),60.4
22,CCc1cnc(CN(C)C(=O)Nc2cnn(CC3CCCO3)c2)s1 (stereo not drawn),51.4
23,CCOCCCn1c(NC(=O)c2cnc(C)s2)nc2ccccc21,57
24,O=C(O)c1ccc(C2CCCN(C(=O)c3ccc[nH]3)C2)cc1 (stereo not drawn),36.8
25,O=C(NCc1cc2ccccc2[nH]1)C1CCCN(C(=O)N2CCCC2)C1 (stereo not drawn),3.87

# Reference: ChEMBL document CHEMBL4513216, “Probing the Open Global Health Chemical Diversity Library for Multistage-Active Starting Points for Next-Generation Antimalarials” (ACS Infect Dis, 2020)
